Data: PubChem BioAssay AID1159580 (chemical genetic matrix, 2015)
Values joined by “and” are separate entries in the source; they are usually repeats but may differ in a detail not shown here. Identical values can stand only once. Out of some 5,500 compounds screened, about 2,000 (36%) were called active. About 18% were inconclusive and are not listed. Rule as the data show it: active = normalized growth mostly below about 0.91 (no sharp cut-off); inconclusive = no clear call, values can overlap the other calls; inactive = mostly above about 0.92. This is one part of the list.

Assay: chemical genetic growth profiling, strain panel (AID 1159580);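 also: tested at 20 µM; growth read once vehicle control cultures reached saturation at 30 °C; 1 = growth at the plate median or of vehicle wells; lower values mean less growth of the strain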
Details: S. cerevisiae deletion strains, growth OD

Measured: normalized growth

CC1(C)C(=O)C=C[C@@]2(C)C1=C(O)C(=O)[C@]1(C)C2CC[C@@]2(C)[C@H](c3ccoc3)C[C@H]3O[C@]321 (stereo partly specified)
inactive: locus YAL021C, strain ccr4, active compounds read low 0.995 | locus YAL030W, strain snc1, active compounds read low 0.96 | locus YBR021W, strain FUR4, active compounds read low 0.996 | locus YBR171W, strain sec66, active compounds read low 0.916 | locus YBR229C, strain ROT2, active compounds read low 0.923 | locus YCL069W, strain vba3, active compounds read low 0.959 | locus YCR088W, strain abp1, active compounds read low 0.962 | locus YDL005C, strain med2, active compounds read low 0.957 | locus YDL040C, strain nat1, active compounds read low 0.957 | locus YDL185W, strain tfp1, active compounds read low 0.955 | locus YDR001C, strain nth1, active compounds read low 0.967 | locus YDR069C, strain doa4, active compounds read low 0.99 | locus YDR334W, strain swr1, active compounds read low 0.965 | locus YDR335W, strain msn5, active compounds read low 0.969 | locus YDR388W, active compounds read low 0.982 | locus YEL037C, strain rad23, active compounds read low 0.966 | locus YEL061C, strain CIN8 (second series), active compounds read low 0.95 | locus YER016W, strain bim1, active compounds read low 0.934 | locus YER110C, active compounds read low 0.978 | locus YER111C, strain swi4, active compounds read low 0.925 | locus YFR010W, strain ubp6, active compounds read low 0.95 | locus YGL078C, strain dbp3, active compounds read low 0.934 | locus YGL167C, strain pmr1, active compounds read low 0.954 | locus YGL227W, strain vid30, active compounds read low 0.949 | locus YGL240W, strain doc1, active compounds read low 0.916 | locus YHR079C, strain IRE1 (second series), active compounds read low 0.972 | locus YHR094C, strain hxt1, active compounds read low 0.975 | locus YHR200W, strain rpn10, active compounds read low 0.951 | locus YIL073C, strain SPO22, active compounds read low 0.868 | locus YJL092W, strain hpr5, active compounds read low 0.961 | locus YJL115W, strain asf1, active compounds read low 0.969 | locus YJL134W, strain LCB3, active compounds read low 0.966 | locus YJL154C, strain vps35, active compounds read low 0.977 | locus YJL168C, strain set2, active compounds read low 0.985 | locus YJL187C, strain SWE1, active compounds read low 0.928 | locus YKL009W, strain mrt4, active compounds read low 0.885 | locus YKL068W, active compounds read low 0.942 | locus YKR026C, strain gcn3, active compounds read low 0.965 | locus YKR091W, strain srl3, active compounds read low 0.969 | locus YLL001W, strain dnm1, active compounds read low 0.931 | locus YLL026W, active compounds read low 0.944 | locus YLL041C, strain sdh2, active compounds read low 0.991 | locus YLR102C, strain apc9, active compounds read low 0.967 | locus YLR357W, strain rsc2, active compounds read low 1.03 | locus YLR370C, strain arc18, active compounds read low 0.959 | locus YLR384C, strain iki3, active compounds read low 0.973 | locus YMR078C, strain ctf18, active compounds read low 0.936 | locus YMR129W, active compounds read low 0.969 | locus YMR231W, strain pep5, active compounds read low 0.931 | locus YNL067W, strain RPL9B, active compounds read low 0.876 | locus YNL183C, strain NPR1, active compounds read low 0.848 | locus YNL209W, strain ssb2, active compounds read low 0.943 | locus YNL248C, strain rpa49, active compounds read low 0.938 | locus YNL250W, strain rad50, active compounds read low 0.97 | locus YNL271C, strain bni1, active compounds read low 0.96 | locus YNL298W, strain CLA4, active compounds read low 0.922 | locus YNL322C, strain KRE1 (second series), active compounds read low 0.981 | locus YNR049C, strain mso1, active compounds read low 0.962 | locus YOL006C, strain TOP1, active compounds read low 0.666 | locus YOL012C, strain htz1 0.626 | locus YOR080W, strain dia2, active compounds read low 0.964 | locus YOR270C, strain vph1, active compounds read low 0.897 | locus YOR316C, strain cot1, active compounds read low 0.984 | locus YPL078C, strain atp4, active compounds read low 0.939 | locus YPL106C, strain sse1, active compounds read low 0.91 | locus YPR141C, strain kar3, active compounds read low 0.96
active: locus YAL026C, strain drs2, active compounds read low 0.893 | locus YBL061C, strain skt5, active compounds read low 0.884 | locus YBR009C, strain hhf1, active compounds read low 0.672 | locus YBR023C, strain chs3, active compounds read low 0.908 | locus YBR231C, strain swc5, active compounds read low 0.901 | locus YBR279W, strain paf1, active compounds read low 0.908 | locus YCL011C, strain gbp2, active compounds read low 0.827 | locus YCL016C, strain dcc1, active compounds read low 0.901 | locus YCL029C, strain bik1, active compounds read low 0.879 | locus YCL061C, strain MRC1, active compounds read low 0.897 | locus YDL035C, strain GPR1, active compounds read low 0.641 | locus YDL074C, strain BRE1, active compounds read low 0.377 | locus YDL101C, strain DUN1, active compounds read low 0.786 | locus YDL134C, strain PPH21, active compounds read low 0.608 | locus YDL192W, strain arf1, active compounds read low 0.743 | locus YDR101C, strain arx1, active compounds read low 0.843 | locus YDR137W, strain rgp1, active compounds read low 0.602 | locus YDR159W, strain sac3, active compounds read low 0.549 | locus YDR162C, strain NBP2, active compounds read low 0.226 | locus YDR195W, strain ref2 0.785 | locus YDR297W, strain sur2, active compounds read low 0.869 | locus YDR318W, strain mcm21, active compounds read low 0.762 | locus YDR392W, strain spt3, active compounds read low 0.219 | locus YDR502C, strain sam2, active compounds read low 0.833 | locus YEL003W, strain gim4, active compounds read low 0.851 | locus YER015W, strain faa2, active compounds read low 0.902 | locus YER155C, strain BEM2 (second series), active compounds read low 0.814 | locus YER155C, strain BEM2, active compounds read low 0.57 | locus YER167W, strain BCK2, active compounds read low 0.768 | locus YGL086W, strain mad1, active compounds read low 0.767 | locus YGL173C, strain kem1, active compounds read low 0.872 | locus YGL248W, strain PDE1, active compounds read low 0.766 | locus YGL253W, strain hxk2, active compounds read low 0.871 | locus YGR078C, strain PAC10, active compounds read low 0.513 | locus YGR135W, strain pre9, active compounds read low 0.854 | locus YGR252W, strain gcn5, active compounds read low 0.734 | locus YHR013C, strain ard1, active compounds read low 0.842 | locus YHR027C, strain rpn1, active compounds read low 0.917 | locus YHR030C, strain SLT2, active compounds read low 0.697 and 0.536 | locus YHR079C, strain IRE1, active compounds read low 0.821 | locus YHR129C, strain ARP1, active compounds read low 0.613 | locus YHR142W, strain chs7, active compounds read low 0.8 | locus YIL066C, strain RNR3, active compounds read low 0.381 | locus YIL125W, strain kgd1, active compounds read low 0.928 | locus YIR030C, strain dcg1, active compounds read low 0.907 | locus YJL095W, strain BCK1 (second series), active compounds read low 0.777 | locus YJL095W, strain BCK1, active compounds read low 0.363 and 0.62 | locus YJL129C, strain trk1, active compounds read low 0.776 | locus YJL164C, strain tpk1, active compounds read low 0.838 | locus YJL166W, strain qcr8, active compounds read low 0.748 | locus YJL187C, strain SWE1 (second series), active compounds read low 0.808 | locus YJR043C, strain POL32, active compounds read low 0.781 | locus YJR066W, strain TOR1, active compounds read low 0.757 | locus YKL085W, strain MDH1 (second series), active compounds read low 0.885 | locus YKL085W, strain MDH1, active compounds read low 0.885 | locus YKL160W, strain elf1, active compounds read low 0.872 | locus YKL190W, strain CNB1, active compounds read low 0.751 | locus YKR001C, strain vps1, active compounds read low 0.777 | locus YLR027C, strain aat2, active compounds read low 0.791 | locus YLR039C, strain RIC1, active compounds read low 0.404 | locus YLR058C, strain SHM2, active compounds read low 0.782 | locus YLR113W, strain HOG1, active compounds read low 0.776 | locus YLR221C, strain rsa3, active compounds read low 0.759 | locus YLR258W, strain gsy2, active compounds read low 0.88 | locus YLR262C, strain YPT6 (second series), active compounds read low 0.624 | locus YLR262C, strain YPT6, active compounds read low 0.382 | locus YLR268W, strain sec22, active compounds read low 0.788 | locus YLR320W, strain mms22, active compounds read low 0.639 | locus YLR342W, strain FKS1 (second series), active compounds read low 0.578 | locus YLR342W, strain FKS1, active compounds read low 0.881 | locus YLR371W, strain rom2, active compounds read low 0.706 | locus YLR418C, strain cdc73, active compounds read low 0.318 | locus YML016C, strain PPZ1, active compounds read low 0.887 | locus YML032C, strain rad52, active compounds read low 0.811 | locus YML120C, strain ndi1, active compounds read low 0.884 | locus YML124C, strain tub3, active compounds read low 0.922 | locus YMR058W, strain fet3, active compounds read low 0.875 | locus YMR125W, strain sto1, active compounds read low 0.876 | locus YMR205C, strain PFK2, active compounds read low 0.674 | locus YMR223W, strain ubp8, active compounds read low 0.865 | locus YMR307W, strain GAS1, active compounds read low 0.502 | locus YNL071W, strain lat1, active compounds read low 0.44 | locus YNL233W, strain BNI4, active compounds read low 0.706 | locus YNL307C, strain MCK1, active compounds read low 0.505 | locus YNR052C, strain pop2, active compounds read low 0.863 | locus YOL147C, strain pex11, active compounds read low 0.804 | locus YOR001W, strain rrp6, active compounds read low 0.841 | locus YOR061W, strain CKA2, active compounds read low 0.847 | locus YOR069W, strain VPS5, active compounds read low 0.889 | locus YOR070C, strain gyp1, active compounds read low 0.809 | locus YOR083W, strain WHI5, active compounds read low 0.875 | locus YOR106W, strain vam3, active compounds read low 0.801 | locus YOR136W, strain idh2, active compounds read low 0.891 | locus YOR144C, strain elg1, active compounds read low 0.855 | locus YOR184W, strain ser1, active compounds read low 0.487 | locus YOR231W, strain MKK1, active compounds read low 0.706 | locus YOR265W, strain rbl2, active compounds read low 0.918 | locus YOR290C, strain snf2, active compounds read low 0.84 | locus YPL051W, strain arl3, active compounds read low 0.831 | locus YPL240C, strain hsp82, active compounds read low 0.861 | locus YPL256C, strain CLN2, active compounds read low 0.747 | locus YPR119W, strain clb2, active compounds read low 0.915 | locus YPR163C, strain tif3, active compounds read low 0.665 | locus YPR167C, strain met16, active compounds read low 0.85 | strain wtn01, active compounds read low 0.765
